In experiment [1] the target is Bcl-2-like protein 1 (Homo sapiens) (UniProt Q07817). Put plainly: Bcl-xL BH3-peptide displacement, hit confirmation – biochemical, fluorescence polarization, counter-screen for MCL1 inhibitor project (AID 2166;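 active means inhibition above a cutoff equal to the mean inhibition of all tested compounds plus 3 SD, cut at about 30% in these data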). To be noted: GST-Bcl-xL / FITC-Bim BH3 peptide FP binding; at 10.9 µM; active compounds read high.
Experiment [2] addresses Induced myeloid leukemia cell differentiation protein Mcl-1 (Homo sapiens) (UniProt Q07820). Put plainly: MCL1-BIM peptide interaction disruptors – biochemical, fluorescence polarization, triplicate, confirmation (AID 2168).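 Further: 0% = DMSO wells and 100% = unlabeled Bim-BH3 control peptide.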 The note with it: GST-MCL1 / FITC-Bim-BH3 fluorescence polarization; at 10.9 µM; active compounds read high.
The target of experiment [3] is Glutathione S-transferase omega-1 (Homo sapiens) (UniProt P78417). Put plainly: recombinant GSTO1 blockers, retest – biochemical, fluorescence polarization, triplicate, counter-screen for RBBP9 inhibitor project, confirmation (AID 2176;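 active means inhibition above the primary screen's cutoff, its mean inhibition plus 3 SD, cut at about 35% in these data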;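 further: loss of polarization as inhibitors block binding of rhodamine sulfonate ester activity probe; 0% = GSTO1 with DMSO and 100% = wells lacking GSTO1 enzyme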). The note with it: recombinant GSTO1, probe fluorescence polarization; at 5.96 µM; active compounds read high.
Sequence of Glutathione S-transferase omega-1 (Homo sapiens) (P78417 whole entry, looked up): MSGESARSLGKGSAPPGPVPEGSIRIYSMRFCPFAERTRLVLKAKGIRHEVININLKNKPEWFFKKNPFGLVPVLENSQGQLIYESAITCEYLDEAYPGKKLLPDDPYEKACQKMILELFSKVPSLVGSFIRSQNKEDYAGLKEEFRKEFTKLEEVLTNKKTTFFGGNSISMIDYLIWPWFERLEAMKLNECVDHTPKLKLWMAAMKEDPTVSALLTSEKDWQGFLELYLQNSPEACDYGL
The target of experiment [4] is Serine protease HTRA1 (Homo sapiens) (UniProt Q92743). Put plainly: confirming inhibition of human HTRA1 – biochemical, fluorescence polarization, confirmation (AID 540248;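 active means mean inhibition over three repeats above a set limit taken from the earlier primary screen, cut at about 37% in these data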;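 further: 0% = HTRA1 with DMSO and 100% = wells lacking HTRA1; inhibitors block probe binding so polarization drops and inhibition rises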). To be noted: recombinant HTRA1, FP-rhodamine activity-based probe, at 5.96 µM, active compounds read high.
The target of experiment [5] is Nuclear receptor coactivator 3 (Homo sapiens) (UniProt Q9Y6Q9). Put plainly: NCOA3 GAL4-fusion reporter inhibition – cell-based, luminescence, quadruplicate, confirmation (AID 588792;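 active means mean inhibition over 43.08%, the solvent-only control mean plus 3 SD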;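 further: 0% = DMSO treated cells and 100% = gossypol at 36 µM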). The note with it: HEK293 GAL4-SRC3 luciferase reporter, at 3.6 µM, active compounds read high.
Sequence of Nuclear receptor coactivator 3 (Homo sapiens) (Q9Y6Q9 whole entry, looked up, the tested form may be a part): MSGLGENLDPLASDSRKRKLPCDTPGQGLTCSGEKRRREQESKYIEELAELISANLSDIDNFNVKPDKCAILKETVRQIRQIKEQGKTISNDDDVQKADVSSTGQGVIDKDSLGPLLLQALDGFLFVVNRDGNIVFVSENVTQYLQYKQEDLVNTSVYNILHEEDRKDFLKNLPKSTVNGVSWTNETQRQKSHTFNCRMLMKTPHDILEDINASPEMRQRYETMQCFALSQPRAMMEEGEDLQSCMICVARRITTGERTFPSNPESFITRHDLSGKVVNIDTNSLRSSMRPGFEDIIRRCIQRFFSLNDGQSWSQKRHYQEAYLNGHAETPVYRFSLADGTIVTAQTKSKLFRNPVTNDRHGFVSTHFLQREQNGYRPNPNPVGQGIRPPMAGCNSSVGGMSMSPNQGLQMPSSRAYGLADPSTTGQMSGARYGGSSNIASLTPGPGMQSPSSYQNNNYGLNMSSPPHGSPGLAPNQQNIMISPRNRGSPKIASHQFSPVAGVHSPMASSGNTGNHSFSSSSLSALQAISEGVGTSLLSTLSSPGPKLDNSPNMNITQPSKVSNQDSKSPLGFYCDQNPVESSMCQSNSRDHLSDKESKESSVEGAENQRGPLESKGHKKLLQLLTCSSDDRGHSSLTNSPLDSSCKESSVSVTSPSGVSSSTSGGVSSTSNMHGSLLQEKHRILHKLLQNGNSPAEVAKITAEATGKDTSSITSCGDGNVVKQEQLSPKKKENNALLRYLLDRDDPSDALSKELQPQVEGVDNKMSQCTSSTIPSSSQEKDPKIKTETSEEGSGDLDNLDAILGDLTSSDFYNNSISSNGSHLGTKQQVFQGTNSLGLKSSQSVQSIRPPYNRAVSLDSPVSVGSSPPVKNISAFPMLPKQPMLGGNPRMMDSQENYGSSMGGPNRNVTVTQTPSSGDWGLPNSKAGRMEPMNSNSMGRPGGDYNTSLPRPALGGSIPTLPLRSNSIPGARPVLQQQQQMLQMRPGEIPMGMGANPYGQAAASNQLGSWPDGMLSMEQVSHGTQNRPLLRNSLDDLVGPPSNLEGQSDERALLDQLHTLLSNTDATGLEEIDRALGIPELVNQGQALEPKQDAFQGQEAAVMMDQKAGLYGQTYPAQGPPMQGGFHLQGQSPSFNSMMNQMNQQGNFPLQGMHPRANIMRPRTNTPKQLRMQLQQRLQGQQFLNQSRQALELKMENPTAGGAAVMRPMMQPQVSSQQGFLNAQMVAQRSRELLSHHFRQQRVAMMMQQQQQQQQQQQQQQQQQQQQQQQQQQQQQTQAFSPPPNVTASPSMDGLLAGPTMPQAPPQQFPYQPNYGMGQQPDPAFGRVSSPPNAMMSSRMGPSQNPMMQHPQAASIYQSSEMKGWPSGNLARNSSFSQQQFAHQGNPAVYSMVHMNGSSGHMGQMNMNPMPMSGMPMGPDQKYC
Experiment [6] relates to transactivating tegument protein VP16 (Human herpesvirus 1), Gal4-VP16 luciferase reporter. Put plainly: repression of VP16-driven luciferase reporter – cell-based, luminescence, high throughput, counter-screen for SRC3 inhibitor project (AID 588794; in the data active means inhibition above about 30%). The note with it: mammalian cells, at 3.6 µM, active compounds read high.
For experiment [7], the target named is Nuclear receptor coactivator 1 (Homo sapiens) (UniProt Q15788). Put plainly: NCOA1 GAL4-fusion reporter inhibition – cell-based, luminescence, quadruplicate, confirmation (AID 588820;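 active means mean inhibition above 46.68%, the untreated control wells mean plus 3 SD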;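 further: 0% = DMSO wells and 100% = gossypol 36 µM treated wells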). To be noted: HEK293 GAL4-SRC1 luciferase reporter, at 3.6 µM, active compounds read high.
Sequence of Nuclear receptor coactivator 1 (Homo sapiens) (Q15788 whole entry, looked up, the tested form may be a part): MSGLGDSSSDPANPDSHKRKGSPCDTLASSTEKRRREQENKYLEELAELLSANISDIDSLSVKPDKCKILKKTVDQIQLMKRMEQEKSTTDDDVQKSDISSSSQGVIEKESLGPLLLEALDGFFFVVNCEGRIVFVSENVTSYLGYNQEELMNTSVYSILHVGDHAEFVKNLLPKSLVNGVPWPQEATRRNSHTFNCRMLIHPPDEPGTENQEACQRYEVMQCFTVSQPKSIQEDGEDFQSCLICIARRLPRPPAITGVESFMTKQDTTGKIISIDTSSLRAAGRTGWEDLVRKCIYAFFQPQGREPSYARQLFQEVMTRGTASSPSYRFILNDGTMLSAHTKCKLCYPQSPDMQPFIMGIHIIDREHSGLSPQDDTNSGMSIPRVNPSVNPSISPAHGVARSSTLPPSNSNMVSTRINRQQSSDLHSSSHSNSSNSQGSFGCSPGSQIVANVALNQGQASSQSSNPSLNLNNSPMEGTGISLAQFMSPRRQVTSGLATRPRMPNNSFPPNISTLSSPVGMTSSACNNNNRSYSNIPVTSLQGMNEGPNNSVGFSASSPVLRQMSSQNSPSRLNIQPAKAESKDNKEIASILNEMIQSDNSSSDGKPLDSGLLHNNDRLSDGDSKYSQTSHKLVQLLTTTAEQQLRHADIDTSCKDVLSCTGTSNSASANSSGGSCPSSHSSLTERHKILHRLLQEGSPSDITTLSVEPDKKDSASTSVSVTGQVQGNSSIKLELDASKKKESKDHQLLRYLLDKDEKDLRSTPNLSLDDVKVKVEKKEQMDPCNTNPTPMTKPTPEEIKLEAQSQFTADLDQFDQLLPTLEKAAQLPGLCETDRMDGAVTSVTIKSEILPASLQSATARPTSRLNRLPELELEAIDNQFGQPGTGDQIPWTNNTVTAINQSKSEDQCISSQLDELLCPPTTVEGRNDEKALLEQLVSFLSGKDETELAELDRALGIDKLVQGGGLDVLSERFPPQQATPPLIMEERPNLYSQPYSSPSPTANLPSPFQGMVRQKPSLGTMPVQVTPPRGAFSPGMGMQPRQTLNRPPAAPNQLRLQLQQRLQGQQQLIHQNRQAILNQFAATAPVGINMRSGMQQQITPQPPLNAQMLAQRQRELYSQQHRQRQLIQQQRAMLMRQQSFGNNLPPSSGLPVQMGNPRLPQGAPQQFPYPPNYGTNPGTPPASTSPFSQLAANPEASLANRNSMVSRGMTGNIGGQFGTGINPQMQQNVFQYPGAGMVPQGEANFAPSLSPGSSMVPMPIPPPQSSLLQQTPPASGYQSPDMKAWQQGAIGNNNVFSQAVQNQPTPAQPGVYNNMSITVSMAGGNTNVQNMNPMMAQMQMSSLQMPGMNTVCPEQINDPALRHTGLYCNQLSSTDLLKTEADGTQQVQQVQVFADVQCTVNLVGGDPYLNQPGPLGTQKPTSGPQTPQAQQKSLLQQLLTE
Experiment [8] is described as follows: repression of VP16-driven luciferase reporter – cell-based, luminescence, high throughput, counter-screen for SRC1 inhibitor project (AID 588824; in the data active means inhibition above about 25%). The note with it: cell-based VP16 transactivation luciferase luminescence; at 3.6 µM; active compounds read high.
For experiment [9], the target named is (Lyso)-N-acylphosphatidylethanolamine lipase (Mus musculus) (UniProt Q8VD66). Put plainly: mouse ABHD4 hydrolase blockers, triplicate – biochemical, fluorescence polarization, confirmation (AID 720658;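 active means mean inhibition across replicates above the hit cutoff set in the primary screen, cut at about 30% in these data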;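 further: 0% = wild-type ABHD4 with DMSO and 100% = catalytically dead S159A mutant with DMSO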). To be noted: purified mABHD4, FP-Rh probe fluorescence polarization; at 8.92 µM; active compounds read high.
Sequence of (Lyso)-N-acylphosphatidylethanolamine lipase (Mus musculus) (Q8VD66 whole entry, looked up): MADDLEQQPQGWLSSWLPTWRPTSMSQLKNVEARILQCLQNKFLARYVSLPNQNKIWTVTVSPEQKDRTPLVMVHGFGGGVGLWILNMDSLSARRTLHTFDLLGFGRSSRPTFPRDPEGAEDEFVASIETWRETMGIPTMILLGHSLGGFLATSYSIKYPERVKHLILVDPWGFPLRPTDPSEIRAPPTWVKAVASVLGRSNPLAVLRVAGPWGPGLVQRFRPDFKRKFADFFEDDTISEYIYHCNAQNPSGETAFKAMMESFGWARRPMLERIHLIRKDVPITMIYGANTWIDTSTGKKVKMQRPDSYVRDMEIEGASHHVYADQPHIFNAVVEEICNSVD
In experiment [10] the target is Lytic switch protein BZLF1 (Epstein-Barr virus (strain B95-8)) (UniProt P03206). Put plainly: blockers of Zta-ZRE DNA complex – biochemical, fluorescence polarization, triplicate, confirmation (AID 2361;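 active means mean inhibition across triplicate runs above the hit threshold derived for the original primary screen, cut at about 33% in these data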;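 further: 0% = Zta with DMSO and 100% = wells lacking Zta protein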). To be noted: Zta-ZRE DNA binding, at 11.1 µM, active compounds read high.
Sequence of Lytic switch protein BZLF1 (Epstein-Barr virus (strain B95-8)) (P03206 whole entry, looked up): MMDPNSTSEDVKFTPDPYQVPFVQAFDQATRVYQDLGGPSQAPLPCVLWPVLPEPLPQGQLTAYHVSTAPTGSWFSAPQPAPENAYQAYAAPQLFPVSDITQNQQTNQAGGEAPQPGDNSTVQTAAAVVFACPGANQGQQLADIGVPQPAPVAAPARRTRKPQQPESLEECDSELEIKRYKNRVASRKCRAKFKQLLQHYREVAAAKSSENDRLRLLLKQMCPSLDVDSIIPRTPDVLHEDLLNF
For experiment [11], the system named is Epstein-Barr virus nuclear antigen 1 (EBNA-1), Human herpesvirus 4. Put plainly: blockers of EBV EBNA-1 binding to DNA – biochemical, fluorescence polarization, counter-screen for ZTA inhibitor project (AID 2362; call rule not given here). The note with it: EBNA-1 DNA binding, at 14.8 µM, active compounds read high.
The target in experiment [12] is Protein-arginine deiminase type-4 (Homo sapiens) (UniProt Q9UM07). Put plainly: protein arginine deiminase 4 blockade, retest – biochemical, fluorescence polarization, confirmation (AID 488796;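 active means mean inhibition across replicates above the hit cutoff set by the earlier primary screen, cut at about 15% in these data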;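 further: inhibitors block active-site labeling by the probe so polarization falls; 0% = PAD4 with probe and DMSO and 100% = probe without PAD4 enzyme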). To be noted: recombinant PAD4, RCA probe fluorescence polarization; at 6.36 µM; active compounds read high.
Sequence of Protein-arginine deiminase type-4 (Homo sapiens) (Q9UM07 whole entry, looked up): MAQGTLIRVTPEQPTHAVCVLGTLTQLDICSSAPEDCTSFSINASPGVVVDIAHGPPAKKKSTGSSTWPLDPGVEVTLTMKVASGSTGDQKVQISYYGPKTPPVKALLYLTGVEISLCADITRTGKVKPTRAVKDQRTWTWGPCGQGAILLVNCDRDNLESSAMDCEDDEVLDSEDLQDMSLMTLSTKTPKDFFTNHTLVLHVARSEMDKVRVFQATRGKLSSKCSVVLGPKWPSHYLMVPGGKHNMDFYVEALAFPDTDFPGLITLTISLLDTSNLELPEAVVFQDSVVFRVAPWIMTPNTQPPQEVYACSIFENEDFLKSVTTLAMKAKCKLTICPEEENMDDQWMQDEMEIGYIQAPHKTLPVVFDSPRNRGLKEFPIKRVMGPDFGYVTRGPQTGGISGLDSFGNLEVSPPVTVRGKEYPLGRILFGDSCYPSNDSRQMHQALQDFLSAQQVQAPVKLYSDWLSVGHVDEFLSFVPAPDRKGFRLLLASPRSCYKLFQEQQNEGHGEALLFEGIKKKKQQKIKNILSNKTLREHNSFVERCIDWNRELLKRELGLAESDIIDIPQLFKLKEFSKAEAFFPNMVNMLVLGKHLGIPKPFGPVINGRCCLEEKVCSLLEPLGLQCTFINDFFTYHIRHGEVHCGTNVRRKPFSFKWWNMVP
Experiment [13] is described as follows: BSA probe fluorescence interference – biochemical, TAMRA-labeled BSA, counter-screen for TCR-CD3 interaction inhibitor project (AID 652035; in the data active means inhibition above about 23%;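 further: 0% = buffer low control and 100% = reference high control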). The note with it: TAMRA-labeled BSA probe fluorescence counterscreen; at 9.4 µM; active compounds read high.
The test system of experiment [14] is T-cell receptor (TCR)-CD3 interaction, human. Put plainly: blockers of TCR binding to CD3 – biochemical, fluorescence, TAMRA-labeled TCR probe, confirmation (AID 652036; in the data active means inhibition above about 19%). The note with it: TAMRA-labeled TCR probe fluorescence binding assay; at 9.4 µM; active compounds read high.
For experiment [15], the target named is Insulin-degrading enzyme (Homo sapiens) (UniProt P14735). Put plainly: cellular IDE Abeta-cleavage inhibition – fluorescence polarization, HEK cells, FAbetaB substrate, confirmation (AID 435028;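 active means mean inhibition across triplicate wells above the cutoff set by the earlier primary insulin-degrading enzyme screen, cut at about 16% in these data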;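 further: 0% = DMSO wells and 100% = 60 µM reference IDE inhibitor Ii1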). To be noted: at 5.59 µM, active compounds read high.
Experiment [16] in a line: HEK cell viability loss – luminescence, cytotoxicity control for IDE inhibitor project (AID 449730; in the data active means inhibition above about 22%;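 further: 0% = vehicle wells and 100% = reference cytotoxic drug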). The note with it: HEK293 cytotoxicity, ATP luminescence; at 5.59 µM; active compounds read high.

Values without a mark were called inactive. The list shows a part of the results. Calls of active or inactive are those of the source.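 How the source made its calls, unless noted: active means inhibition above the average of all tested compounds plus 3 SD (cut at about 40% in these data); inactive means the rest.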

Sequence of Bcl-2-like protein 1 (Homo sapiens) (Q07817 whole entry, looked up): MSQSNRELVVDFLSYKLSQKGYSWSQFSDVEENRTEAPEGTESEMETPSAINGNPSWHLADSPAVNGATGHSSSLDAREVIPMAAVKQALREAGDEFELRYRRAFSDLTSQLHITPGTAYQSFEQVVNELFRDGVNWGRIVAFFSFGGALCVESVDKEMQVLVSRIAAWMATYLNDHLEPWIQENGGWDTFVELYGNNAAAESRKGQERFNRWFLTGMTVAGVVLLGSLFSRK
Sequence of Induced myeloid leukemia cell differentiation protein Mcl-1 (Homo sapiens) (Q07820 whole entry, looked up): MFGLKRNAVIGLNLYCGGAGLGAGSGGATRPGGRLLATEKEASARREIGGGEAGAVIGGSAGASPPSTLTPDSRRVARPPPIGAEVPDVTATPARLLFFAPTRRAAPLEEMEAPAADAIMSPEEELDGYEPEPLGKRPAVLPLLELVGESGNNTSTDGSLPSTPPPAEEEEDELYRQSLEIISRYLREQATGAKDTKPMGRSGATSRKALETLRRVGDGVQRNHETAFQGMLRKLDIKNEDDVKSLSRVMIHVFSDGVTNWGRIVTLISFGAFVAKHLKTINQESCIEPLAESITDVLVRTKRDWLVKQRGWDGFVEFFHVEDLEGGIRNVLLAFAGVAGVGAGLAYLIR

Regarding `Oc1ccc2ccccc2c1N=Nc1nccs1`, the inhibition in experiment [1] was -28.4%; in experiment [2], -52.8%; in experiment [3], 24.3%; in experiment [4], 52.2% (active); in experiment [5] it was 45.8% (active); in experiment [6], 46.5% (active). The inhibition in [7] was 29.6%; in [8], 55.1% (active); in [9] it was 64.9% (active).
Consider `O=c1[nH]c2ccccc2n2c(-c3ccccc3)nnc12`, for which the inhibition is 36.7% (active) in experiment [1], 34.5% in experiment [2] and 23.1% in experiment [3].
Consider `Cc1ccc(C2Nc3cccc4cccc(c34)N2)cc1`, for which the inhibition in experiment [1] is 13.9%; in experiment [2], 13.8%.
The like results for `Cn1c2ccccc2c(=O)c2c(=O)n(Cc3ccco3)c(COc3ccccc3)nc21` were, in that order, 38.4% (active) and 60.8% (active).
For the molecule `COC(=O)[C@H]1[C@H]2C[C@H]3c4[nH]c5ccccc5c4CCN3C[C@@H]2CC[C@@H]1O`, the inhibition in [1] is 88.6% (active); in experiment [2], 112% (active); in experiment [10], 22.7%; in experiment [11] it was -1.66%.
Regarding `CN1c2ccc(C=O)c3c(C=O)ccc(c23)N(C)C1(C)C`, the inhibition in experiment [1] is 126% (active); in [2] it was 151% (active); in experiment [3], 63.5% (active); in experiment [12], 18.5% (active); in experiment [4], 46.9% (active); in experiment [5], 27.9%. Further, the inhibition was 9.96% in [6]; 13.7% in [7]; 16.3% in experiment [8]; 15.3% in experiment [13]; 10.7% in experiment [14]; 20.4% in [9].
In the case of `O=C(COC(=O)Cn1cnc2ccccc21)Nc1cccc2c1C(=O)c1ccccc1C2=O`, the values for the inhibition in experiment [1] and in experiment [2] were 88.4% (active) and 73.3% (active), respectively.
The like results for `COC(=O)C[n+]1cccc2ccccc21` were, in that order, 142% (active) and 173% (active).
In the case of `CCCN1CC=C2C(C#N)=C(N)C(C#N)(C#N)C(c3cc(OC)ccc3OC)C2C1` (centres undefined), the inhibition is 35.6% (active) in [1] and 35.4% in experiment [2].
Turning to `O=C1c2ccccc2C(=O)c2c1cccc2N1CCN(CCO)CC1`, the inhibition is 43.9% (active) in experiment [1] and 58.3% (active) in experiment [2].
The like results for `O=C(C[n+]1cc(Br)cc2ccccc21)c1ccc(F)cc1` were, in that order, 23% and 22.2%.
The corresponding values for `COc1ccc(C2C=C(c3ccc(Br)cc3)Nc3nc(NS(C)(=O)=O)nn32)cc1` (centres undefined) are 133% (active) and 167% (active).
For the molecule `COc1ccc(Nc2cc(Cl)ccc2C(=O)O)cn1`, the inhibition in [1] was 38.7% (active); in experiment [2], 53.5% (active).
The like results for `O=C(COC(=O)c1ccccc1C(=O)N1CCN(c2ccccc2)CC1)NCc1ccccc1` were, in that order, 22.1% and 16.5%.
As to `CC/C(C)=N/Nc1nc2sc3c(c2c(=O)[nH]1)CC(C)(C)OC3`, the inhibition in experiment [1] is 34.7% (active); in [2], 53.8% (active).
The corresponding values for `Cc1nnc(NC(=O)/C=C/c2ccco2)s1` are 11.6% and 16.8%.
In the case of `CC(C)(C)OC(=O)NCCCC1=CC2=CC(=O)C(C)(OC(=O)c3ccco3)C(=O)C2=CO1` (centres undefined), the inhibition in experiment [1] was 26.3%; in [2], 36.3%.
The corresponding values for `O=S(=O)([N-]c1nc2ccccc2nc1-[n+]1ccc(Cc2ccccc2)cc1)c1ccc(Br)s1` are 33.4% (active) and 33.7%.
On to `Fc1ccc(CNc2nc3ccccc3n3nnnc23)cc1`, for which the results for the inhibition in experiment [1] and in experiment [2] were 36.6% (active) and 41.3% (active), respectively.
The like results for `COC(=O)c1sc(NC(=S)NC(=O)c2ccc(C)cc2)nc1C` were, in that order, 12.1% and 19.3%.
Regarding `C=CCOc1cccc(C2C(C(=O)c3ccc(C)o3)=C(O)C(=O)N2c2nnc(C)s2)c1` (centres undefined), the inhibition in experiment [1] is 70.1% (active); in experiment [2] it was 80.5% (active); in [15], 6.36%; in [16], 5.97%.
Turning to `Brc1ccc(C2=CC(c3ccco3)n3ncnc3N2)cc1` (centres undefined), the figures for the inhibition in experiment [1] and in [2] were 52.9% (active) and 75.9% (active), respectively.
Regarding `CN1C(=O)/C(=C/c2ccco2)SC1=Nc1cccc(C(=O)O)c1`, the inhibition in experiment [1] was 93% (active); in experiment [2] it was 125% (active); in experiment [10], -7.94%; in [11], 0.8%.
For the molecule `Cc1ccc(C(=O)NC(=S)Nc2ccc(N3CCOCC3)cc2)cc1`, the inhibition is 8.63% in experiment [1] and 8.72% in experiment [2].
With `CCCn1c(C2CCCN2c2nc(-c3ccc(C)cc3)cs2)nc2cc(Cl)c(N3CCCCC3)cc21` (centres undefined), the inhibition in [1] was 4.86%; in experiment [2], 15.1%.
The corresponding values for `COC/C=C/C1=CC2=CC(=O)C(C)(OC(=O)CCC(=O)OC)C(=O)C2=CO1` (centres undefined) are 43.5% (active) and 59.1% (active).
Consider `Cc1ccc(/C=C(\C#N)C(=O)Nc2cccc3ncccc23)o1`, for which the inhibition in experiment [1] is 23.1%; in [2], 43.1% (active).
As for `C1=C(N2CCOCC2)/C(=C/c2nc3ccccc3[nH]2)CC1`, the results for the inhibition in experiment [1] and in experiment [2] were 55.3% (active) and 63% (active), respectively.
`N/C(=N\OC(=O)CCc1ccccc1)c1ccc(Cl)cc1`: the inhibition in [1] was 1.43%; in [2], -0.05%.
The corresponding values for `O=C(O)c1ccccc1N=N/C(=N/Nc1cc(S(=O)(=O)O)ccc1O)c1ccccc1` are 29.1% and 69.6% (active).
`CN(C)c1ccc(Nc2c3c4c(cccc4n(C)c2=O)C(=O)c2ccccc2-3)cc1`: the inhibition in [1] was 80.1% (active); in [2], 91.2% (active).
The like results for `COC(=O)c1cc(OCC(=O)NC2CCCc3ccccc32)cc(C(=O)OC)c1` (centres undefined) were, in that order, 16.3% and 28.4%.
The corresponding values for `Cc1ccc(NC(=O)c2cc(-c3ccc(C)o3)nc3ccccc23)nc1` are 12.4% and 41.7% (active).
The like results for `COCCn1c(N)c(NCc2ccccc2)c(=O)[nH]c1=O` were, in that order, 37.1% (active) and 62.8% (active).
For `CCOC(=O)c1cc2n(c1N)-c1ccccc1C2=O`, the inhibition in experiment [1] was 91.1% (active); in experiment [2], 106% (active).
